Source: PubChem BioAssay
This is a sample that favours compounds with a hit; in the whole collection about 17% have one here.
ATXN2 expr inh – reduces ATXN2 reporter expression in HEK-293 cells; Potency, µM (series often up to 57 µM), inactives show top-dose activity change, negative = inhibition, usual class: inhibitors; 360,000 tested, 0.72% active; HEK-293 ATXN2-luciferase reporter, luminescence, 24 h; further: on the % scale 0 is the no-effect control and ±100 the full control effect; nearly all actives have a fitted effect of over 55% in size
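ATXN2-luciferase reporter cells (luciferase flanked by upstream and downstream ATXN2 gene portions) were treated 24 h at 37 °C with compounds at up to 57 uM. SteadyGlo luminescence gave expression; GF-AFC fluorescence gave viability.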
DT40 TDP1 CPT – growth inhibition of DT40 Tdp1-/-;hTDP1 cells with camptothecin (screen for TDP1 inhibitors). chicken DT40 Tdp1-/-;hTDP1 cells + 20 nM CPT, ATP luminescence, 48 h. Potency, µM (series often up to 46.2 µM), for inactives: at the highest dose activity change, negative = growth inhibition, hits mostly inhibitors. 420,000 tested, 12% active; further: on the % scale 0 is the no-effect control and ±100 the full control effect; nearly all actives have a fitted effect of over 55% in size
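Chicken DT40 Tdp1-/- cells complemented with human TDP1, 400 cells/well, exposed to compounds plus 20 nM camptothecin for at least 48 h at 37 C; viability read as ATP content by CellTiter-Glo luminescence.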
TGFb SMAD3 inh – blocks TGF-b signaling. Potency, µM (highest dose often 46.1 µM), inactives show top-dose activity, negative = inhibition, most hits filed as inhibitors. HepG2 CAGA-GFP TGF-b/SMAD3 reporter, GFP fluorescence, 18 h; TGF-beta stimulated, 500 pg/mL final. 410,000 tested, 1.2% active. AID 588855; further: on the % scale 0 is the no-effect control and ±100 the full control effect; nearly all actives have a fitted effect of over 65% in size
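GFP signal (ex488/em500-530) from TGF-beta-stimulated HEPG2 CAGA-GFP cells, 500 pg/mL final, 18 h at 37 degrees C in DMEM plus 1% FBS, normalized to unstimulated and DMSO-stimulated controls.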
S2 tox – cell viability loss in ATXN counter-screen; AID 651635; Potency, µM (highest dose often 56.7 µM), hits mostly cytotoxic; 400,000 tested, 0.49% active; S2 cells (HEK-293 line with an ATXN2-luciferase reporter) viability, CellTiter-Fluor protease fluorescence, 24 h; further: nearly all actives have a fitted effect of over 40% in size
HepG2 viability – kills HepG2 cells in TGF-b inhibitor counter-screen | AID 588856 | 410,000 tested, 0.76% active | HepG2 CAGA-GFP viability, ATP luminescence, 18 h | Potency, µM (highest dose often 46.1 µM), without a hit: at the top dose activity change, negative = cytotoxicity, actives largely listed as cytotoxic
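CellTiter-Glo luminescence gave cytotoxicity after 18 hours at 37 degrees C. The cells were HepG2 CAGA-GFP in 1% FBS DMEM, stimulated with 500 pg/mL TGF-beta after compound addition. %Activity was normalised to no-cell wells (complete cell-killing) and DMSO (no toxicity), and curves were fitted and classified.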
TDP1 cell noCPT – qHTS for Inhibitors of human tyrosyl-DNA phosphodiesterase 1 (TDP1): qHTS in cells in absence of CPT | 420,000 tested, 15% active | Potency, µM (highest dose often 46.2 µM), for inactives: at the highest dose activity change, negative = growth inhibition, hits mostly inhibitors | DT40 Tdp1-/- hTDP1 cells, no CPT, ATP luminescence, 48 h; further: on the % scale 0 is the no-effect control and ±100 the full control effect; nearly all actives have a fitted effect of over 55% in size
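Camptothecin absent (DMSO only). Human TDP1-complemented DT40 knockout cells, 400 cells/well, 37 °C for minimum 48 hr; ATP measured via CellTiter-Glo, 30 min dark incubation, luminescence.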
* = called active by the depositor; [ ] = another dose, or the depositor's remark. The call rests on the fitted dose curve; in most records, active means well fitted curve in the direction sought with a large enough effect; inconclusive means small, poorly fitted or top-dose-only effect, or another doubt; inactive means no such curve, though single readings can be large; an effect the other way counts as inactive or inconclusive. Potency means the concentration at half of the fitted maximal effect.

How did CCCCn1c(N)c(N(CC(C)C)C(=O)c2cccs2)c(=O)[nH]c1=O do in these assays?
ATXN2 expr inh: -9.3%; DT40 TDP1 CPT: -14.1%; TGFb SMAD3 inh: -29.0%; S2 tox: inactive; HepG2 viability: -3.9%; TDP1 cell noCPT: -15.0%

Results for O=C(Nc1nc2ccccc2s1)Nc1ccc(F)cc1F ?
ATXN2 expr inh: 56.6%; DT40 TDP1 CPT: -20.0%; TGFb SMAD3 inh: -1.2%; S2 tox: inactive; HepG2 viability: -7.8%; TDP1 cell noCPT: -20.3%

How did O=C(CN1CCN(c2ccccc2O)CC1)Nc1ccnn1C1CCCC1 do in these assays?
ATXN2 expr inh: -19.7%; DT40 TDP1 CPT: 20.6µM*; TGFb SMAD3 inh: -8.6%; S2 tox: inactive; HepG2 viability: -13.0%; TDP1 cell noCPT: 20.6µM*

How did Cc1ccc(C)c(NC(=S)NCc2cccs2)c1 do in these assays?
ATXN2 expr inh: -10.9%; DT40 TDP1 CPT: inconclusive; TGFb SMAD3 inh: -9.0%; S2 tox: inactive; HepG2 viability: -52.1%; TDP1 cell noCPT: 29.1µM*

What do the screens show for `CCc1ccccc1NC(=O)c1cn(C)c(=O)c2ccccc12`?
ATXN2 expr inh: -15.2%; DT40 TDP1 CPT: -18.8%; TGFb SMAD3 inh: -14.9%; S2 tox: inactive; HepG2 viability: -16.4%; TDP1 cell noCPT: -9.4%

Results for Cc1ccc(-c2cccc(C3CC=CC4C3C(=O)N(Cc3ccccc3)C4c3ccc4ccccc4c3)c2)cc1 (centres undefined) ?
ATXN2 expr inh: 12.3%; DT40 TDP1 CPT: 18.4µM*; TGFb SMAD3 inh: inconclusive; S2 tox: inactive; HepG2 viability: 1.3%; TDP1 cell noCPT: 13µM*

How did N#C/C(=C\c1cc(Br)ccc1F)C(=O)NC1CC1 do in these assays?
ATXN2 expr inh: 3.0%; DT40 TDP1 CPT: 13µM*; TGFb SMAD3 inh: 7.0%; S2 tox: inactive; HepG2 viability: -1.1%; TDP1 cell noCPT: inconclusive

Results for COCOCCn1cc(CN2CCS(=O)(=O)N(Cc3ccc(-c4ccc(OC)c(OC)c4)cc3)C(C)C2=O)nn1 (centres undefined) ?
ATXN2 expr inh: -15.7%; DT40 TDP1 CPT: 16.4µM*; TGFb SMAD3 inh: -10.0%; S2 tox: inactive; HepG2 viability: -25.6%; TDP1 cell noCPT: 10.3µM*

What do the screens show for `CCc1nc(-c2ccc(OC)c(OC)c2)cc2cc(OC)c(OC)cc12`?
ATXN2 expr inh: -24.6%; DT40 TDP1 CPT: 16.4µM*; TGFb SMAD3 inh: -0.9%; S2 tox: inactive; HepG2 viability: 4.8%; TDP1 cell noCPT: 20.6µM*

What do the screens show for `O=C(N/N=C1\C(=O)c2cccc3cccc1c23)c1ccc(O)cc1`?
ATXN2 expr inh: -20.8%; DT40 TDP1 CPT: inconclusive; TGFb SMAD3 inh: -1.4%; S2 tox: inconclusive; HepG2 viability: -14.3%; TDP1 cell noCPT: inconclusive

How did COc1ccc(S(=O)(=O)NNC(=O)c2cc3c4ccccc4n(C)c3s2)cc1 do in these assays?
ATXN2 expr inh: 8.5%; DT40 TDP1 CPT: 2.91µM*; TGFb SMAD3 inh: 1.1%; S2 tox: inactive; HepG2 viability: -7.0%; TDP1 cell noCPT: 4.11µM*

Results for COc1ccc(CN(C2CCCC2)S(=O)(=O)c2ccc(-n3cnnn3)cc2)cc1OC ?
ATXN2 expr inh: -9.7%; DT40 TDP1 CPT: -21.0%; TGFb SMAD3 inh: 6.3%; S2 tox: inactive; HepG2 viability: -13.5%; TDP1 cell noCPT: inconclusive

Results for COc1cc(C2(c3ccc(O)c(OC)c3)C(=O)N(C)c3ccc(C)cc32)ccc1O ?
ATXN2 expr inh: 0.5%; DT40 TDP1 CPT: -7.2%; TGFb SMAD3 inh: 19.0%; S2 tox: inactive; HepG2 viability: -12.3%; TDP1 cell noCPT: inconclusive

What do the screens show for `COc1ccc(/C=N/NC(=O)c2ccc(NC(=O)c3cccc([N+](=O)[O-])c3)cc2)c(OC)c1`?
ATXN2 expr inh: 3.7%; DT40 TDP1 CPT: -25.7%; TGFb SMAD3 inh: 13.9%; S2 tox: inactive; HepG2 viability: -20.3%; TDP1 cell noCPT: inconclusive

How did COc1ccccc1C1CN(Cc2cnn(C)c2C)Cc2ccccc2O1 (centres undefined) do in these assays?
DT40 TDP1 CPT: -1.5%[9.04 µM]; S2 tox: inactive; TDP1 cell noCPT: -21.0%

Results for COc1ccccc1C(c1nnnn1C(C)(C)C)N1CCCCCC1 (centres undefined) ?
ATXN2 expr inh: 4.6%; DT40 TDP1 CPT: 20.6µM*; TGFb SMAD3 inh: inconclusive; S2 tox: inactive; HepG2 viability: -44.8%; TDP1 cell noCPT: 18.4µM*

What do the screens show for `COCCCNC(=O)CCC(=O)NNc1nc2ccccc2c2nc(C)nn12`?
ATXN2 expr inh: 2.4%; DT40 TDP1 CPT: 11.0%; TGFb SMAD3 inh: 3.4%; S2 tox: inactive; HepG2 viability: 3.4%; TDP1 cell noCPT: 4.3%

Results for CN(C)CCCNc1ncnc2c1cnn2Cc1ccccc1Cl ?
ATXN2 expr inh: -7.6%; DT40 TDP1 CPT: 3.9%; TGFb SMAD3 inh: 16.2%; S2 tox: inactive; HepG2 viability: -10.1%; TDP1 cell noCPT: -2.5%

Results for C[C@]12CCC(=O)C[C@@H]1CC[C@@H]1[C@@H]2CC[C@]2(C)[C@@H](C(=O)COC(=O)CCC(=O)O)CC[C@@H]12 ?
ATXN2 expr inh: -3.5%; DT40 TDP1 CPT: inconclusive; TGFb SMAD3 inh: 0.0%; S2 tox: inactive; HepG2 viability: -4.1%; TDP1 cell noCPT: inconclusive

How did CC1ON=C(c2ccccn2)N(Cc2ccc3c(c2)OCO3)C1=O (centres undefined) do in these assays?
ATXN2 expr inh: -1.2%; DT40 TDP1 CPT: inconclusive; TGFb SMAD3 inh: -11.0%; S2 tox: inactive; HepG2 viability: 0.5%; TDP1 cell noCPT: inconclusive

How did Cc1c(C(=O)OCC(=O)NCc2ccco2)cccc1[N+](=O)[O-] do in these assays?
ATXN2 expr inh: 2.9%; DT40 TDP1 CPT: -1.6%; TGFb SMAD3 inh: 8.9%; S2 tox: inactive; HepG2 viability: 6.2%; TDP1 cell noCPT: -2.1%

How did COc1cc(NS(=O)(=O)c2ccc(OC)c(C)c2C)c(OC)cc1Cl do in these assays?
ATXN2 expr inh: inconclusive; DT40 TDP1 CPT: 4.61µM*; TGFb SMAD3 inh: inconclusive; S2 tox: inactive; HepG2 viability: -14.6%; TDP1 cell noCPT: 3.26µM*

What do the screens show for `O=C(c1ccc(CS(=O)c2ccccc2Cl)o1)N1CCN(c2ccccn2)CC1` (centres undefined)?
DT40 TDP1 CPT: 3.66µM*; TGFb SMAD3 inh: 15.4%; S2 tox: inactive; HepG2 viability: 1.6%; TDP1 cell noCPT: 2.06µM*

How did COc1cc(OC)c(NC(=O)CCNS(=O)(=O)c2ccc3c(c2)CC(C)N3C(C)=O)cc1Cl (centres undefined) do in these assays?
ATXN2 expr inh: 1.6%; DT40 TDP1 CPT: 19.1%; TGFb SMAD3 inh: inconclusive; S2 tox: inactive; HepG2 viability: 1.1%; TDP1 cell noCPT: 22.2%
